Compounds with a hit are over-represented: about 1.8% of the library has one in this group of screens.
Akt phos inh = Akt phosphorylation inhibition. Neuro2A IGF-stimulated pAkt S473 HTRF, 20 min; stronger effect = lower value. activity change, % for hits at 50 µM. 360,000 tested, 0.32% active; in the data active = activity change below about -80%; inconclusive = mostly about -51% to -80%
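Single-point screen (50 µM final compound) in Neuro2A cells stimulated 20 min with 6 nM IGF at 37 deg C. After lysis, Ser473-phosphorylated Akt read by HTRF (ex 330 nm, em 615/665 nm) as the 665/615 ratio.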
AT treatment = potential ataxia-telangiectasia treatment. F2112 A-T fibroblasts, KAP-1 phosphorylation AlphaLISA; neocarzinostatin DNA damage 30 min before lysis. 320,000 tested, 0.19% active. Potency, µM (series often up to 57.5 µM), actives largely listed as activators; note: nearly all actives have a fitted effect of over 45% in size
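hTERT-immortalized A-T patient fibroblasts (F2112), 500 cells/well in OPTI-MEM, 1% FBS, got compounds for 60 min, then NCS for 30 min at 37C. Lysates were then assayed for phospho-KAP-1 by AlphaLISA (anti-pKAP1 donor, anti-KAP1 acceptor beads), 6 hr at 25C.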
CCT chaperon mod = cytosolic chaperonin activity modulation; purified chaperonin ATPase assay, HTRF ADP detection, 30 min; 360,000 tested, 0.3% active; activity change, % (test concentration not listed), hits read low; in the data active = activity change below about -30%
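Enzyme 40 or 20 nM (batch-dependent) in Tris pH 7.4/KCl/MgCl2/DTT; cpd 76 uM single point; ATP 10 uM; 30 min 37 °C; Transcreener ADP HTRF detection, 30 min RT; ratio 665/615.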
Mm-Cpn inhibitor = M. maripaludis TRiC chaperonin inhibition. purified Mm-Cpn ATPase, ADP Transcreener TR-FRET. Potency, µM (series often up to 76.9 µM), hits mostly inhibitors. 330,000 tested, 0.031% active; note: nearly all actives have a fitted effect of over 80% in size
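Reaction buffer contained 30 mM Tris pH 7.4, 100 mM KCl, 5 mM MgCl2 and 1 mM DTT. Mm-CPN (25 nM final) hydrolysed 10 uM ATP over 30 min at 37°C; ADP was read by HTRF.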
BRCA1 expr act = increases BRCA1 expression; MCF7-BRCA1-FFLuc reporter, luminescence, 48 h; response scale: scaled: vehicle 0%, 10 µM genistein 100%; Potency, µM (doses to about 46.1 µM), hits mostly activators; 380,000 tested, 1.1% active; AID 624202; note: nearly all actives have a fitted effect of over 80% in size
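MCF7-BRCA1-FFLuc cells, 2000/well in phenol-red-free MEM, attached 2 h then treated 48 h at 37 C. Luciferase luminescence read 15 min after reagent; normalized to genistein maximum activation (10microM) and DMSO, concentration-response fitted.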
A number is an active result; 0 = inactive; ? = inconclusive; - = no result given. Unless noted, calls come from the whole dose curve; as a rule, active = well fitted curve in the direction sought with a large enough effect; inconclusive = small, poorly fitted or top-dose-only effect, or another doubt; inactive = no such curve, though single readings can be large; an effect the other way counts as inactive or inconclusive.

SMILES | Akt phos inh | AT treatment | CCT chaperon mod | Mm-Cpn inhibitor | BRCA1 expr act
Cc1ccc(-c2noc(C3CCCN(C(=O)c4ccccc4Br)C3)n2)o1 (stereo not given) | 0 | 0 | 0 | 0 | 10µM
Cc1ccc(-c2noc(C3CCCN(C(=O)c4ccccc4)C3)n2)o1 (stereo not given) | 0 | 0 | 0 | 0 | 10µM
CC1(C)O[C@@H]2[C@H](O1)[C@@H](CO)O[C@H]2n1cnc2c(=O)[nH]cnc21 | 0 | 0 | -49 | 0 | 0
Cc1cccc(C)c1NC(=O)C1(C)CSCC(=O)N1CCC(C)C (stereo not given) | 0 | - | - | - | -
CC(C)C[C@@H](COCc1ccc([N+](=O)[O-])cc1)N1CCN(C(=O)c2ccc(C(F)(F)F)cc2)CCC1=O | 0 | - | 0 | - | 0
CCCOC(=O)c1ccc(OCC(O)CN2CCN(C(=O)c3ccccc3)CC2)cc1 (stereo not given) | -128% | 0 | 0 | 0 | 0
Cc1ccc(N(CC(=O)Nc2ccc(C)c(Cl)c2)S(=O)(=O)c2cccs2)cc1 | - | - | - | - | 0
O=C(NCc1ccccn1)C1CC(c2ccc(F)cc2)=NO1 (stereo not given) | -112% | 0 | 0 | 0 | 0
CN(C(=O)CSc1nc(N)nn1-c1ccccc1)c1ccccc1 | 0 | 0 | -70 | 0 | 0
CCCNC(=O)c1cc(-c2ccc(Br)cc2)on1 | 0 | 0 | 0 | 0 | 1.8µM
CC(=O)N[C@@H](Cc1ccc(O)cc1)C(=O)N[C@H](C(=O)N[C@@H](C)C(=O)N[C@H](C#N)CC(=O)O)C(C)C | - | 0 | - | 0 | -
Cc1ccc(OCC(=O)N2CCc3ccccc3C2)c(C)c1 | 0 | 0 | 0 | 0 | 0
O=C(Nc1ccc(Cl)c(Cl)c1)Nc1ccccc1O | 0 | 0 | 0 | 0 | 2.82µM
CCOc1ccc(NC(=O)COC(=O)c2ccccc2OCC(=O)N(C)C)cc1 | - | - | - | - | 0
C/C(=N\Nc1nncc2ccccc12)c1ccc(C(C)(C)C)cc1 | 0 | 0 | 0 | 0 | 2.5µM
CSc1nc(C)c2c(n1)N(c1ccc(O)cc1)CC2 | 0 | 0 | 0 | 0 | 0
Fc1ccc(N/N=C/c2ccncc2)c(F)c1 | 0 | 0 | 0 | 0 | 14µM
Cc1cc(C(=O)Nc2nc3ccc(S(C)(=O)=O)cc3s2)c(C)o1 | ? | 0 | 0 | 0 | 0
CCOC(=O)/C=C/C(=O)OCC(=O)N1CCN(C(=O)c2ccco2)CC1 | 0 | 0 | 0 | 0 | 0
CCOc1ccc(Cc2nnc(SCC(=O)Nc3ccc(OC)cc3)n(N)c2=O)cc1 | 0 | 0 | 0 | 0 | 0
O=c1oc(-c2ccc(Cl)c(Cl)c2)nn1-c1ccc(C(F)(F)F)cn1 | 0 | 0 | 0 | 0 | 0
N#Cc1ncc(Br)cn1 | - | - | - | - | 0
O=C(Nc1ccc(F)cc1)c1ccccc1 | - | 0 | 0 | 0 | 11.2µM
O=C(CN1CCN(C(=O)C2CCCO2)CC1)Nc1ccc(F)cc1 (stereo not given) | 0 | 0 | 0 | 0 | 0
COc1cc(C2C(C(=O)c3ccc(C)o3)=C(O)C(=O)N2c2cc(C)on2)cc(Br)c1O (stereo not given) | 0 | 0 | 0 | 0 | 0
SMILES | Akt phos inh | AT treatment | CCT chaperon mod | Mm-Cpn inhibitor | BRCA1 expr act
O=C(Nc1ccc2c(c1)Cc1ccccc1-2)c1cccnc1 | 0 | 0 | 0 | 0 | 2.8µM
COc1cc(Cl)c(CC(=O)NO)cc1OC | - | - | - | - | 0
O=C(Cc1ccccc1Cl)NO | - | - | - | - | 0
COc1ccc2c(c1)CCc1sc(NC(=O)c3ccco3)nc1-2 | 0 | 0 | 0 | 0 | 10µM
Cc1cc(C)n(CC(O)COc2ccc(Cl)cc2Cl)n1 (stereo not given) | 0 | 0 | 0 | 0 | 11µM
O=C1CN(CC(=O)N2CCOCC2)c2ccccc2O1 | - | 28µM | - | 0 | -
CCCCCn1nc(C(=O)N(CC)c2c(N)n(CCCC)c(=O)[nH]c2=O)c2ccccc2c1=O | 0 | 0 | 0 | 0 | 0
Cc1cc(-c2ccc(C(=O)O)s2)cnc1N | 0 | 0 | 0 | 0 | 7.1µM
Cc1ccccc1C(=O)O/N=C(\N)Cc1cccs1 | 0 | 0 | 0 | 0 | 8.91µM
OC(c1cc(-c2ccc(C(F)(F)F)cc2)nc(C(F)(F)F)c1)C1CCCCN1 (stereo not given) | 0 | 39.8µM | 0 | 0 | 0
COc1cc2nc(N3CCCCC3)nc(NC3CCN(Cc4ccccc4)CC3)c2cc1OC | - | - | - | - | 0
Nc1ccc(CSc2ccc(Cl)cc2)c(Cl)c1 | 0 | - | 0 | - | 1.8µM
O=C(Nc1nc2ccccc2[nH]1)c1ccc(F)c(S(=O)(=O)N2CCOCC2)c1 | 0 | 0 | -44 | 0 | ?
Cc1oc2cc3oc(=O)c(CCC(=O)NC4CC4)c(C)c3cc2c1C | 0 | 0 | 0 | 0 | 6.3µM
Brc1ccc[n+](CCC2CCCCC2)c1 | - | - | - | - | 0
CC1(C(=O)O)CC(C)(C(=O)O)CC(C)(C(=O)O)C1 (stereo not given) | -119.1% | 0 | 0 | 0 | 0
Cc1ccc2nc(SCn3nnc4ccccc4c3=O)[nH]c2c1 | 0 | 0 | 0 | 0 | ?
CCOC(=O)c1cc(OC(=O)Cc2ccc(OC)c(S(=O)(=O)N3CCOCC3)c2)cc(C(=O)OCC)c1 | 0 | - | 0 | - | 0
Cc1cc(C(=O)Nc2cccc([N+](=O)[O-])c2C)cs1 | 0 | 0 | 0 | 0 | 0
O=C(COC(=O)/C=C/c1ccccc1)NCc1ccco1 | 0 | - | -56 | - | 0
Cc1cc(C(=O)O/N=C(\N)c2ccc(C(C)(C)C)cc2)no1 | 0 | 0 | 0 | 0 | 2.51µM
CSCCNC(=O)C1(C)CCN1C(=O)c1sccc1C (stereo not given) | 0 | - | 0 | - | 0
CN(C(=O)c1cc2c(=O)n3ccccc3nc2n1C)C1CCCCC1 | 0 | ? | 0 | 0 | 1.41µM
COc1cccc(OCc2nc3ncc(Br)cc3[nH]2)c1 | -97% | 0 | 0 | 0 | 0
CN(C)c1ccc(/C=C/c2ccnc3ccc(I)cc23)cc1 | - | - | - | - | 0
SMILES | Akt phos inh | AT treatment | CCT chaperon mod | Mm-Cpn inhibitor | BRCA1 expr act
O=C(Nc1ccccc1)c1ccc(NC(=O)C2CC2)cc1 | 0 | 0 | 0 | 0 | 3.98µM
O=C(COC(=O)c1ccccc1C(=O)OCC(=O)NCCc1c[nH]c2ccccc12)NCCc1c[nH]c2ccccc12 | 0 | 0 | 0 | 0 | 0
O=C(Nc1cccc(-c2cn3ccccc3n2)c1)c1cc2ccccc2oc1=O | 0 | 0 | -60.7 | 0 | 0
CCN(CC)CCCCCC(=O)Nc1ccccc1C(=O)Nc1ccccc1 | 0 | 0 | 0 | 0 | 0
CN1CCC/C1=C/C=C1\SC(=S)NC1=O | 0 | 0 | 0 | 0 | 10µM
O=C(/C=C/c1cccs1)N1CCC2(CC1)Oc1ccc(F)cc1C(=O)C21CC(c2ccccc2)=NO1 (stereo not given) | 0 | 3.2µM | 0 | 0 | 0
COc1cc2c(cc1OC)CN(C(=O)C1CCC(=O)N(CCCN3CCOCC3)C1)CC2 (stereo not given) | 0 | 0 | 0 | 0 | 0
CCC(=O)N(C)CCc1cc2c(c(OC)c1/C=N/NC(=O)[C@H]1C[C@@H]1c1ccccc1)OCO2 | 0 | 0 | 0 | 0 | 0
CN(C(=O)COc1ccccc1C(=O)Nc1ccccc1)c1ccccc1 | - | - | - | - | 0
c1ccc2c(c1)NC1(CCCCC1)n1c-2nc2ccccc21 | - | 0 | 0 | 0 | ?
O=[N+]([O-])c1ccc(O/N=[N+](\[O-])N2CCN(c3ncccn3)CC2)c([N+](=O)[O-])c1 | - | - | - | - | 0
